Results reported in PubChem BioAssay (NCI).
Several values for one entry are separate records, joined by “and”; a condition that tells them apart may be missing. Equal values may be shown once. The panel holds about 83,000 compounds, 20% with a hit somewhere; the sample as a whole holds those more often.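 Plates (96-well) were seeded with cells, treated with compound at one concentration, and incubated for 48 hours before percent growth was determined.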 Unmarked numbers belong to inactive results. Activity calls are given as the source filed them. How the source made its calls: active means growth percent below 10; inactive means the rest.

system: SK-MEL-2 melanoma; assay: NCI-60 one-dose screen, 48 h (100 = growth as untreated, 0 = no growth, -100 = all killed); settings: 10 µM unless noted

| Structure (SMILES) | growth |
| --- | --- |
| COc1ccc(-c2[nH]c3ccccc3c2-c2ccc(OC)cc2)cc1 | 64.6% |
| COc1ccc(/C=N\Nc2nc(SCC(C)C)nc(-c3ccc(OC)cc3)c2C#N)cc1 | 87% |
| CN(C)C(=O)c1cc2cnc(Nc3ccc(-c4csc5c(=S)cc(N6CCOCC6)oc45)cc3)nc2n1C1CCCC1 | -24.6% (active) |
| O=C(Nc1ccc2ncsc2c1)c1csc(Nc2ccc3[nH]ncc3c2)n1 | 50.6% |
| NS(=O)(=O)c1ccc(C(=O)N=Nc2c(O)[nH]c3c(F)cccc23)cc1 | 104% |
| C/C=C(\C)C(=O)N[C@H]1CC[C@]2(C)C3CC[C@@]4(C)C(CC[C@@H]4C(C)N(C)C)C3CCC2[C@H]1OC(C)=O (some centres undefined) | -32.7% (active) |
| CC(=O)N1N=C(c2ccc(Nc3nc(Nc4ccc(F)cc4)nc(Nc4ccc(Cl)cc4)n3)cc2)CC1c1ccc(N(C)C)cc1 (centres undefined) | 30.8% |
| ON=C1CCCCCCCC1 | 94.9% and 100% |
| Cc1ccc(NC(=O)c2sc3nc(C)c(C(=O)c4ccccc4)cc3c2N)cc1 | 93.8% |
| O=C(/C=C/c1ccc([N+](=O)[O-])cc1)c1ccccc1 | 91.1% |
| COc1cc(CO)cc2cc3ccccc3nc12 | 111% |
| O=C(Cc1ccc(F)cc1)c1ccccc1 | 114% |
| COc1cc(-c2[nH]ncc2Nc2ccc(Cl)cc2)cc(OC)c1OC | 112% |
| CC1(Cc2ccccc2)CC2=C(C(=O)O1)C(c1ccccc1)NC(=O)N2 (centres undefined) | 107% |
